A selection: hits, their analogues and other compounds. The true share with any hit is near 21%.
TDP1 cell CPT: growth inhibition of DT40 Tdp1-/-;hTDP1 cells with camptothecin (screen for TDP1 inhibitors). Potency, µM (titrated, usually from 46.2 µM), inactives show top-dose activity change, negative = growth inhibition, most hits filed as inhibitors. 420,000 compounds, 12% hits. chicken DT40 Tdp1-/-;hTDP1 cells + 20 nM CPT, ATP luminescence, 48 h. AID 686979; also: potency is read from the fitted curve at half-maximal effect; nearly all actives have a fitted effect of over 55% in size
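Chicken DT40 Tdp1-/- cells stably complemented with human TDP1 were seeded at 400 cells/well in medium containing 20 nM camptothecin, exposed to pin-transferred compounds, and grown at 37 °C for at least 48 hr. Viability was read as ATP luminescence.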
RORgamma inh: blocks mouse ROR gamma transcriptional activity; Drosophila S2 Gal4-RORgamma UAS-luciferase reporter, 20 h; 310,000 compounds, 5.4% hits; AID 2551; Potency, µM (doses to about 53.6 µM), for inactives: top-dose activity change, negative = inhibition, actives largely listed as inhibitors; also: potency is read from the fitted curve at half-maximal effect; nearly all actives have a fitted effect of over 60% in size
Target sequence (P51450 whole entry, looked up, the tested form may be a part): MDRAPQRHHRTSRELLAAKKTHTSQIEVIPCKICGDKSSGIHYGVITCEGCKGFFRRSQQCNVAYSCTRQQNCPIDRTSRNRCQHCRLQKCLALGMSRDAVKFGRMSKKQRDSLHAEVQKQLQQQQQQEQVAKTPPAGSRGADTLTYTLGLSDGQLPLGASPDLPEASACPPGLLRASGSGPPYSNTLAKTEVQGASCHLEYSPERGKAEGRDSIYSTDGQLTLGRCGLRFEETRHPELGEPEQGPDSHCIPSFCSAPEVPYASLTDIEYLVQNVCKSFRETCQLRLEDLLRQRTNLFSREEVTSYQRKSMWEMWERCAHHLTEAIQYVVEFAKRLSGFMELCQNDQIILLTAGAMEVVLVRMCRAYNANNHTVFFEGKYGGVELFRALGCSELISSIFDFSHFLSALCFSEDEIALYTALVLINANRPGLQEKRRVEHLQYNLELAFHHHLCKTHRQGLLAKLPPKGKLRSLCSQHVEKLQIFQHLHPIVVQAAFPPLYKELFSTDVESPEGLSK
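Luciferase reporter read in Schneider cells carrying Gal4-RORγ (mouse) and UAS-Photinus luciferase; cells given compound 1 h before 700 uM copper sulfate induction, then incubated 20 h at ambient temperature.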
Gal4-VP16 FLuc: Gal4-VP16 reporter inhibition counter-screen | Drosophila S2 Gal4-VP16 UAS-luciferase, luminescence, 20 h | Potency, µM (doses to about 53.6 µM), for the others: at the top dose activity, negative = inhibition, hits mostly inhibitors | 310,000 compounds, 3.5% hits | AID 2546;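 also: Gal4-VP16 expression switched on by copper sulfate through the metallothionein promoter; potency is read from the fitted curve at half-maximal effect; nearly all actives have a fitted effect of over 50% in size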
IL1B secr inh: blocks inflammasome-driven IL-1 beta release; THP-1 LPS/ATP IL-1B secretion, AlphaLISA, 16 h; hits give low values; activity change, % at 57.5 µM; 360,000 compounds, 4.7% hits; AID 743279; in the data active = activity change below about -50%; inconclusive = mostly about -30% to -49%
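THP-1 cells pretreated 1 hr with compounds (up to 57.5 uM final), then stimulated with LPS (250 ng/mL final) plus ATP (1.25 mM final); secreted IL-1B measured by AlphaLISA after 16 hr, decreased signal indicating inhibition.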
ELG1 repair inh: ELG1-dependent DNA repair inhibition; 330,000 compounds, 2.3% hits; HEK293T ELG1-luciferase reporter, luminescence, 16 h; DNA damage induced by 5-fluorouridine; AID 504467; Potency, µM (top dose mostly 46.1 µM), inactives show at the top dose activity change, negative = inhibition, usual class: inhibitors; also: potency is read from the fitted curve at half-maximal effect; nearly all actives have a fitted effect of over 55% in size
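Overnight (16 hr) co-exposure of 2,000 cells/well to 5-fluorouridine and compound at 37 °C preceded detection. Luciferase was quantified via ONE-Glo luminescence; loss of signal denotes inhibition.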
TDP1 cell noCPT: qHTS for Inhibitors of human tyrosyl-DNA phosphodiesterase 1 (TDP1): qHTS in cells in absence of CPT; DT40 Tdp1-/- hTDP1 cells, no CPT, ATP luminescence, 48 h; 420,000 compounds, 15% hits; Potency, µM (series often up to 46.2 µM), for inactives: at the top dose activity change, negative = growth inhibition, usual class: inhibitors; AID 686978, 2013; also: potency is read from the fitted curve at half-maximal effect; nearly all actives have a fitted effect of over 55% in size
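Chicken DT40 Tdp1-/- cells complemented with human TDP1, screened without camptothecin (DMSO vehicle only), 400 cells/well. Compounds pin-transferred, cells incubated at 37 °C for at least 48 hr. Growth read as ATP-dependent luminescence (CellTiter-Glo, 30 min at RT).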
* marks the source's active call; other numbers are inactive results; ? = inconclusive; / = no result given; ! = not confirmed by another sample; [ ] = remark or other dose. Unless noted, calls follow the shape of the dose curve; as a rule, active = well fitted curve in the direction sought with a large enough effect; inconclusive = small, poorly fitted or top-dose-only effect, or another doubt; inactive = no such curve, though single readings can be large; an effect the other way counts as inactive or inconclusive. % is scaled to controls: 0 for no effect and ±100 for the full control effect.

SMILES	TDP1 cell CPT	RORgamma inh	Gal4-VP16 FLuc	IL1B secr inh	ELG1 repair inh	TDP1 cell noCPT
COc1ccc(CN2CCN(C(=O)Cn3c(=O)oc4cc(Cl)ccc43)CC2)c(OC)c1OC	10µM*	?	?	-29	?	?
C=CCN1C(=O)/C(=C/c2cccs2)C(=O)NC1=S	16µM*	-80%	?	-104*	?	15µM*
Cc1noc(C)c1CC(=O)N1CCCC(N2CCN(c3ccccc3F)CC2)C1 (stereo unspecified)	-11%	/	/	-4	/	-14%
CCCCNC(C)Cc1ccccc1 (stereo unspecified)	-2%	/	/	9	1%	-4%
CCn1c(O)c(/C=N/N2CCOCC2)c(=O)n(CC)c1=S	-10%	3%	-5%	-23	2%	-2%
CCOc1ccc(NCc2cccn2-c2nnc(N3CCC(C(=O)NC(C)c4ccccc4)CC3)s2)cc1 (stereo unspecified)	21µM*	/	/	/	/	8.2µM*
c1ccc2c(N3CCNCC3)nsc2c1	10µM*	0%	-9%	-54*	?	13µM*
CCn1c(NN=O)nc2ccccc21	7.3µM*	0.5µM*	?	100	0%	?
CCOc1cc2c(cc1OCC)-n1cccc1C(c1cccc(OCC)c1O)NC2 (stereo unspecified)	?	10%	-1%	-19	?	16µM*
CC1(C)CC(CCNCc2ccc3c(c2)OCO3)(Cc2ccccc2)CCO1 (stereo unspecified)	?	-2%	-5%	-96*	-14%	18µM*
COc1ccccc1-n1c(Cc2ccccc2)nc2ccccc2c1=O	2%	?	-2%	?	2%	-30%
O=c1[nH]c2ccccc2n1C1CCN(C(c2ccnc3ccccc23)c2nnnn2-c2ccc3c(c2)OCCO3)CC1 (stereo unspecified)	5.2µM*	/	/	?	/	9.2µM*
CN(C)C(=O)Oc1ccnc2cc(Cl)ccc12	7%	8%	-18%	-73*	?	?
Cc1ccc(-n2c(O)c(C=Nc3ccc(S(N)(=O)=O)cc3)c(=O)[nH]c2=O)cc1	-8%	13%	-6%	15	-8%	3%
COc1cc2c(cc1OC)-c1c(OC)c(OC)cc3c1C(C2)N(C)CC3 (stereo unspecified)	?	-42%	3%	-6	?	?
CC[C@H]1CC2CN3CCc4c([nH]c5cc(OC)ccc45)[C@](C(=O)OC)(C2)[C@H]13	?	/	/	4	/	?
COC(=O)C1=C(c2cc3ccccc3s2)C[C@@H]2CC[C@H]1N2C(=O)N1CCOCC1	9.2µM*	/	/	30	/	7.3µM*
COc1ccc(CNC(=O)c2cnn3c(C)c(Cc4ccc(F)cc4)c(C)nc23)cc1	16µM*	/	/	/	/	15µM*
COc1cc(C#Cc2c(-c3cncn3C)n(C)c3ccc(-c4cnc(N5CCOCC5)nc4)cc23)cc(OC)c1	16µM*	/	/	?	?	12µM*
C[N+]1(C)[C@@H]2CC(OC(=O)[C@@H](CO)c3ccccc3)C[C@@H]1[C@H]1O[C@H]12 (stereo partly specified)	/	-1%[10 µM]	-10%	/	/	/
O=C(Nc1sc2c(c1C(=O)Nc1ccc(Cl)cc1)CCCC2)c1cccs1	5.8µM*	/	/	/	/	3.7µM*
O=C(c1ccc(CNS(=O)(=O)c2ccc(Br)cc2)cc1)N1CCC2(CC1)OCCO2	?	30%	-6%	25	?	9.2µM*

Assay outcomes (PubChem BioAssay)
